# Sampled rows, rich in hits. Any-hit rate of the full collection: about 1.3%.
# Rango-impB inh: Rango-importin beta binding inhibition; AID 540263; Q14974; Potency, µM (top dose mostly 92.2 µM), inactives show top-dose inhibition of complex formation; Rango CFP/YFP FRET sensor + importin beta, 45 min; 340,000 compounds, 0.031% hits;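 note: potency is the fitted concentration of half-maximal effect; 0% = DMSO wells and 100% = buffer wells lacking importin beta; nearly all actives have a fitted effect of over 15% in size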
#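 Inhibition scored from the CFP 486 nm/YFP 530 nm FRET ratio 45 min after adding 0.125 microM importin beta to 50 nM Rango biosensor preincubated 5 min with compound (room temperature, PBS with DTT, Tween-20, BSA). No-importin wells as positive control.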
# KCNH2 WT inh: KCNH2 (human, wildtype) channel inhibition; U2OS, BacMam KCNH2, thallium flux FluxOr; stronger effect = lower value; AID 720551; Q12809; activity change, % at 1.84 µM; 340,000 compounds, 0.37% hits;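 active = maximum activity change below -70%; inconclusive = maximum activity change between -70% and -50%; inactive = maximum activity change above -50%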; note: % is set by controls: 0 for no effect and ±100 for the full control effect
#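 U2OS cells transduced with wild-type KCNH2 virus are loaded with FluxOr dye for 45 min, and thallium flux is measured in kinetic reads before and after stimulation buffer. Rate constants are normalized to DMSO controls.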
# KCNH2 3.1 block: inhibitors of human KCNH2 3.1 potassium channel isoform; U2OS KCNH2 3.1, thallium flux FluxOr; stronger effect = lower value; activity change, % (tested at about 1.8 µM); 340,000 compounds, 0.95% hits; AID 720553;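 active = maximum activity change below -70%; inconclusive = maximum activity change from -70% to -50%; inactive = maximum activity change above -50%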;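 note: thallium influx rate constant from kinetic fluorescence after stimulation buffer; % is set by controls: 0 for no effect and ±100 for the full control effect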
#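 Normalized rate constant (relative to positive and negative DMSO controls) derived from a 2 min kinetic fluorescence read after stimulation; U2OS cells expressing the 3.1 isoform via virus at 1.77 x 10^8 /mL.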
# Rango dissoc inh: prevents RanGTP from dissociating the Rango-importin beta complex; 340,000 compounds, 0.071% hits; Biochemical FRET Rango-importin beta, RanGTP-induced dissociation; Potency, µM (doses to about 46.1 µM), inactives show at the top dose activity change, negative = inhibition; O95149+P62826; AID 540253; note: potency is the fitted concentration of half-maximal effect; % of control where 0% means no effect; nearly all actives have a fitted effect of over 45% in size
#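 Quantitative HTS using a FRET biosensor: 0.1 uM Rango, 0.25 uM importin beta, 0.6 uM Ran, 2 mM GTP, 0.2 uM RCC1 final, PBS with DTT, Tween-20 and BSA. Post-read taken 45 min after Ran addition.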
# * hit, by the source's call; ? = inconclusive; / = no result given. Unless noted, calls come from the whole dose curve.
SMILES,Rango-impB inh,KCNH2 WT inh,KCNH2 3.1 block,Rango dissoc inh
CC(=O)C[C@@H](O)CC(=O)[C@@H]1OC(=O)CCCCCCCCc2ccccc21,-2%,-1,4,1%
Cc1ccc(C(=O)Nc2ccccc2N2CCCC2)s1,3%,5,2,-20%
CCCCNC(=O)C1Cc2cc(S(=O)(=O)N3CCCCC3)ccc2N1C(C)=O (centres undefined),-4%,-15,9,-6%
COc1cccc(COc2ccc3ccc(=O)oc3c2)c1,1%,-4,-74*,6%
Cc1ccc(N(C)S(=O)(=O)c2cccc(C(=O)NCC(c3ccco3)N3CCCC3)c2)cc1 (centres undefined),2%,0,-1,0%
CCC(=O)Nc1ccc(C(=O)CSc2nnc(-c3ccc(NS(=O)(=O)CC)cc3)o2)cc1OC,-3%,-92*,8,0%
COc1cc(OC)cc(-c2nnc(NC(=O)CCS(=O)(=O)c3ccccc3)o2)c1,0%,1,-11,9%
CCCCSc1nc2c(cnn2-c2ccc(C)c(C)c2)c(=O)[nH]1,-2%,5,8,13%
O=C(Nc1ccc(N=Nc2ccccc2)cc1)c1ccccc1Cl,-5%,-3,-98*,1%
CC(=O)Cn1ncc(N(C)Cc2ccccc2)c(Cl)c1=O,6%,-1,-16,5%
O=[N+]([O-])c1cc(C(F)(F)F)ccc1NCCCCNS(=O)(=O)c1ccc(Cl)cc1,-2%,-8,-103*,?
N#C/C(=C/c1ccc(N2CCCCC2)o1)C(=O)Nc1ccc2ccccc2c1,?,-45,-72*,?
CCCc1cc(=O)oc2cc(OCc3ccc(OC)cc3)c(Cl)cc12,-3%,-18,-74*,13%
CCN(CC)c1ccc(/C=N/NC(=O)c2cccc(N3CCCC3=O)c2)cc1,?,8,-2,10µM*
CC(=O)N1CCN(C(=S)c2cccc([N+](=O)[O-])c2)CC1,3%,-1,-9,11%
COc1cccc(CN(C)C(=O)/C=C/c2ccc(S(=O)(=O)N3CCCCCC3)cc2)c1,1%,-12,-23,5%
CC(=O)Nc1ccc(NC(=O)C/C(C)=N/NC(=O)C(=O)Nc2ccc(C)c(Cl)c2)cc1,1%,-1,-84*,-4%
c1ccc(CN2CCN(Cc3c[nH]c4ccccc34)CC2)cc1,1%,13,16,-6%
Cc1cc(N/N=C/c2ccc(O)cc2)c2cccc(C)c2n1,?,8,-36,?
CC1=C(C(N)=O)C(c2ccccn2)n2nc(-c3ccccc3Cl)nc2N1 (centres undefined),-2%,-146*,-170*,-26%
O=C(CN1CCN(CC(=O)Nc2ccc(Cl)cc2)CC1)Nc1ccc(F)cc1,12%,-137*,-118*,14%
Cc1ccc(OCC(=O)NCCNC(=O)c2ccco2)cc1C,0%,-1,-20,-5%
CC1(C)Cc2c(sc3c2c(N)nc(=S)n3Cc2ccc(Br)cc2)CO1,2%,?,-104*,14%
N=C1C(c2ccccc2)=C(O)CN1c1cccc(S(=O)(=O)N2CCCCC2)c1,-1%,-225*,6,12%
CN(Cc1ccco1)S(=O)(=O)c1cc(F)ccc1CN1C(=O)c2cccnc2C1=O,7%,-7,8,21%
SMILES,Rango-impB inh,KCNH2 WT inh,KCNH2 3.1 block,Rango dissoc inh
COc1ccc(C(CCNCc2ccccc2)c2ccc(F)cc2)cc1 (centres undefined),0%,-15,-75*,3%
CCOC(=O)C(/C(C)=N/NC(=O)c1ccccc1[N+](=O)[O-])C(C)C (centres undefined),-1%,0,-83*,13%
O=C(Nc1cccc(-c2csc(Nc3ccc(Cl)cc3)n2)c1)c1cccc(C(F)(F)F)c1,-4%,0,-78*,-4%
O=C(Nc1ccc(N=Nc2ccccc2)cc1)c1ccc(Cl)cc1Cl,?,5,1,-23%
CCCCCCn1cc(C(=O)OCC)c(=O)c2cc(F)c(F)cc21,?,1,3,-6%
CN(c1ccc(OCC(=O)N2CCCC2)cc1)S(=O)(=O)c1ccc(Cl)cc1,3%,-133*,11,-5%
S=c1[nH]nc(-c2ccccc2)n1/N=C/c1cccc(Br)c1,2%,-3,-93*,-1%

# High-throughput results as filed in PubChem.
